Several values for one entry are separate records, joined by “and”; a condition that tells them apart may be missing. Equal entries are not always repeated. About 83,000 compounds went through this panel and 20% of them were active in at least one assay; those are over-represented in the sample as a whole.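 Activity criterion: percent growth below 10, measured after cells in 96-well plates were exposed to a single compound concentration for 48 hours.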 Unmarked numbers belong to inactive results. Activity calls are given as the source filed them.
Tested on: MDA-MB-468 breast
Experiment: NCI-60 one-dose screen, 48 h (100 = growth as untreated, 0 = no growth, -100 = all killed)
Details: 10 µM unless noted

SMILES | growth
O=C(Cn1cc(CN2C(=O)c3ccccc3S2(=O)=O)nn1)Nc1nc2ccccc2s1 | 130%
COc1cccc(C(=O)NCCNc2cc(-c3cn(-c4ccccc4)nc3-c3cccc(OC)c3)ccn2)c1 | 48.9%
CC(=O)Nc1cccc(NC(C)=O)n1 | 99.3%
CC(=O)c1c(C)[nH]c(-c2nc3ccc(N4CCN(C)CC4)cc3[nH]2)c1-c1ccc(OCC2CCOCC2)cc1 | 11.4%
COc1ccc2cc(-c3nc4ccc(C)cn4c3NCc3ccco3)c(=O)[nH]c2c1 | 67.1%
Fc1ccc(-c2cc3nc(C(Cl)Cl)nc(-c4ccc(Cl)cc4)n3n2)cc1 | -76.3% (active)
COC1=CC(=O)c2ccccc2C1=O | 32.7%
C[C@@H]1[C@H]2[C@H](C=C3[C@@H]4CC[C@H]5Cc6nc7c(nc6C[C@]5(C)[C@H]4C[C@@H](O)[C@@]32C)C[C@@H]2CC[C@H]3C4=C[C@@H]5O[C@@]6(CC[C@](C)(CO)O6)[C@@H](C)[C@@]5(O)[C@@]4(C)[C@H](O)C[C@@H]3[C@@]2(C)C7)O[C@]12CCC(C)(C)O2 | 11.8%
CS(=O)(=O)Nc1cccc(-c2ccc3ncnc(Nc4cncc(Cl)c4)c3c2)c1 | -39.5% (active)
C=C1C(=O)O[C@H]2[C@H]1CC/C(COC(=O)NCc1c[nH]c3ccc(OC)cc13)=C\CC[C@@]1(C)O[C@@H]21 | -27.8% (active)
C#CCOc1cccc(-c2ncnc3cc(NC(=O)CCl)ccc23)c1 | -57.3% (active)
C=CCn1c(SCC(=O)Nc2ccc(C(=O)/C=C/c3ccc(OC)cc3)cc2)nnc1-c1ccc(OC)c(OC)c1 | 75%
COc1ccc(OC)c(/C=C2\COc3ccc(O)c(O)c3C2=O)c1 | 16.6%
C=C(C)[C@@H]1C[C@H](O)Cc2cc(Cl)cc(Cl)c2N1 | 97.5%
COc1ccc(-c2cc(C(=O)N3N=C(c4ccc(N)cc4)CC3c3ccccc3)c3ccccc3n2)cc1 (centres undefined) | 29.3%
C=C1C(=O)O[C@H]2[C@H]1CC/C(COC(=O)NCc1cc(OC)c(OC)c(OC)c1)=C\CC[C@@]1(C)O[C@@H]21 | 35.4%
CCN1C(=O)c2ccc3c4c(ccc(c24)C1=O)C(=O)N(CCCNCc1ccccc1OC)C3=O | -71.4% (active)
CN(C)c1cccc2c(S(=O)(=O)N[C@H]3CC[C@H]4[C@@H]5CCc6cc(O)ccc6[C@H]5CC[C@]34C)cccc12 | 34.5%
COc1ccc(/C=N/NC(=O)Cn2c(-c3ccc(S(C)(=O)=O)cc3)nc3cc(Cl)ccc32)cc1 | -18.5% (active)
FC(F)(F)c1[nH]ncc1-c1nc2ccc3n[nH]c(C#Cc4cccnc4)c3c2c2c1CCCC2 | 73.9%
Cc1ccc(NC2=C(Cl)C(=O)c3nc(C)ccc3C2=O)cc1 | -81.9% (active)
COc1cc(/C=C/C(=O)c2ccc(N3CCN(C)CC3)cc2)ccc1F | 35%
O=C1c2ccccc2C(=O)c2c(N=Nc3sc(=O)[nH]c3S)cccc21 | 104%
COc1ccc(/C=C/c2nc(-c3n[nH]c(=O)n3-c3ccccc3)c3ccccc3n2)cc1 | 100%
O=C(c1ccc(O)cc1)[C@@H]1CN[C@@]2(C(=O)Nc3ccccc32)[C@H]1c1ccc(F)cc1 | 97.5%

SMILES | growth
O=C(Nc1ccc(N=Cc2c(O)[nH]c3ccccc23)cc1)Nc1ccc(S(=O)(=O)Nc2ncccn2)cc1 | 116%
CCNC(=S)NN | 34.9%
N#C/C(=C1\SC(=O)CN1c1ccccc1)c1nc2ccccc2s1 | 115%
COc1cc(-c2nn(-c3cccc(NC(=O)Nc4cc(C(F)(F)F)cc(C(F)(F)F)c4)c3)cc2-c2ccncc2)ccc1Cl | -25.4% (active)
S=C1NC2(c3ccccc3)CCC(=S)N2c2ccccc21 (centres undefined) | 112%
COc1ccc(-c2nn(-c3ccc(NC(=O)c4cc(Cl)cc(Cl)c4)cc3)cc2-c2ccncc2)cc1Cl | 70.1%
O=C(/C=C/c1cc(Cl)ccc1Cl)Nc1ncc(Cc2ccc(Cl)cc2)s1 | 23.8%
CN1CCN(c2nc(Nc3ccc(O)cc3)nc3ccccc23)CC1 | 75.2%
COc1cc2c(cc1OC)[C@H](C(=O)O)[C@@H](c1ccc(OC(C)C)c(OC)c1)N(C)C2=O | 105%
Cc1cc(C)n(Cc2cc(C(C)(C)C)cc(C(C)(C)C)c2)c(=O)c1C#N | 97.4%
C/C(=C(/C)C1CC1CCN(C(=O)c1ccc([N+](=O)[O-])cc1)S(=O)(=O)c1ccc(C)cc1)C1CCCCC1 (centres undefined) | 82.5%
CCOc1nc(-c2ccccc2)cc2c(O)c(C(=O)O)[nH]c(=O)c12 | 96.2%
CC(C)C[C@@H](NC(=O)[C@@H](Cc1ccccc1)NC(=O)c1cnccn1)B1Oc2ccc(C[C@H](NC(=O)[C@H](Cc3ccc4c(c3)OB([C@@H](CC(C)C)NC(=O)[C@@H](Cc3ccccc3)NC(=O)c3cnccn3)O4)NC(=O)[C@@H](N)CC3CCC4OB([C@@H](CC(C)C)NC(=O)[C@@H](CC5CCCCC5)NC(=O)C5CNCCN5)OC4C3)C(=O)NCCCC[C@@H]3NC(=O)[C@@H](Cc4ccccc4)NC(=O)[C@H](CC(=O)O)NC(=O)CNC(=O)[C@H](CCCNC(=N)N)NC3=O)cc2O1 (some centres undefined) | -41.5% (active)
Clc1ccccc1N=Cc1ccc2c(c1)OCO2 | 101%
CC(C)NCC(O)COc1ccc(CC(N)=O)cc1 (centres undefined) | 102%
O=[N+]([O-])c1cnc(N2CCN(CC3CC3)CC2)nc1N1CCN(CC2CC2)CC1 | 76.9%
O=C(C(=O)N1CCOCC1)c1ccc(OC2OC(CO)C(O)C(O)C2O)cc1 (centres undefined) | 105%
CC1(C)CC[C@]2(C(=O)N3CCOCC3)CC[C@]3(C)C(=CC[C@@H]4[C@@]5(C)CC[C@H](OC(=O)c6cccnc6)C(C)(C)[C@@H]5CC[C@]43C)[C@@H]2C1 | 45.6%
CC[N+](CC)(CC(=O)Nc1c(C)cccc1C)Cc1ccccc1 | 63.8%
O=C1C=CC(O)=CC1=P(c1ccccc1)(c1ccccc1)c1ccccc1 | 92%
O=C1C(Cl)=C(Nc2ccccc2)C(=O)C(Cl)=C1Nc1ccccc1 | 102%
CC(C)C[C@@H](C(=O)N[C@H](C(=O)OC1CCCC1)c1ccccc1)[C@H](O)C(=O)NO | 16.9%
Cc1cccc(C)c1NC(=S)/N=C\c1c(O)[nH]c(=O)[nH]c1=O | 114%
COc1cc2nc(Sc3sc(N)nc3C)n(-c3ccc(Oc4ccccc4)cc3)c(=O)c2cc1OC | 80.2%
CO[C@H]1/C=C(/C)CCC[C@H](C)[C@H](O)[C@@H](C)C(=O)C(C)(C)[C@@H](O)CC(=O)O[C@@H]1/C(C)=C/c1csc(C)n1 | -23.3% (active)

SMILES | growth
N#Cc1nc(-c2ccc(Cl)cc2)cc(-c2ccc(Nc3nc(N4CCCCC4)nc(N4CCCCC4)n3)cc2)c1N | 106%
c1ccc(-c2oc(-c3ccccc3)c(CN3CCCCC3)c2CN2CCCCC2)cc1 | -35.9% (active)
O=C(NCCCCCCNC(=O)OCc1ccc2c(Cl)cc(Cl)c(O)c2n1)OCc1ccc2c(Cl)cc(Cl)c(O)c2n1 | -62.7% (active)
CC(C)(C)OC(=O)NCc1ccc(CNc2c([N+](=O)[O-])cnc3ccccc23)cc1 | 22.2%
CC(C)(C)n1cc(-c2ccnc(NCCNS(=O)(=O)c3ccc(Cl)cc3)c2)c(-c2cccc(O)c2)n1 | 32.6%
COc1cc(Cn2ccc3c2-c2oncc2CC3)cc(OC)c1 | 10.9%
COC(=O)CNc1nc(N(C)O)nc(N(C)O)n1 | 30.6%
Cc1ncc(C(=O)Nc2ccc(CN3CCN(C)CC3)c(C(F)(F)F)c2)cc1C#Cc1c(N)ncc2ccc(C#N)cc12 | 98.5%
CCOC(=O)c1c(C)oc2ncnc(N3CCN(C(=O)COc4ccc(C(C)(C)C)cc4)CC3)c12 | 60.9%
O=C1c2cccc3cccc(c23)C(=O)N1CC#Cc1ccc2c3c(cccc13)C(=O)N(CCO)C2=O | 94.2%
CC(=O)CCSc1ccc(OC(C)=O)cc1 | 101%
Nc1c(C(=O)Nc2ccccc2)sc2nc3c(cc12)C(=O)CCC3 | 4.62% (active)
CCN1C/C(=N\S(=O)(=O)c2ccccc2)N(CC)C1=S | 97.7%
COc1ccc(C(=O)Nc2cccc(-c3cc(=O)c4c(OC)c(OC)c(OC)cc4o3)c2)cc1 | 75.2%
C=C(C)C(=O)O[C@H]1C[C@@]2(C)OC(=CC2=O)/C(C)=C\[C@H]2OC(=O)C(=C)[C@H]12 | -52.5% (active)
COc1ccc(C(=O)c2ccc(OC)c(OC)c2OC)cc1 | -7.95% (active) and -19% (active)
Cc1[nH]c2ccc(F)cc2c1CCNC(=O)C1CCN(C(=O)c2ccc(-c3ccccc3)cc2)CC1 | 48.5%
Nc1ccc(N=Nc2ccccc2)cc1[N+](=O)[O-] | -6.35% (active)
COc1cc(C2CC(c3ccc(C)cc3)=NN2C=O)ccc1OCCN(C)C (centres undefined) | 93.1%
COc1ccc2c(c1)c(-c1nc(N)nnc1-c1c[nH]c3ccccc13)cn2C | -9.57% (active)
Cc1ccc(-c2nc(N3CCCNCC3)c3oc(-c4ccc(C)cc4)nc3n2)cc1 | 5.4% (active)
CCOC(=O)C1=C(N)Oc2c(sc3c(CC)cccc23)C1c1ccc(F)cc1 (centres undefined) | 46.1%
NS(=O)(=O)c1ccc(Nc2nc(N/N=C/CCc3ccccc3)nc(Nc3ccccc3)n2)cc1 | 88.6%
Oc1ccc(-c2nc3ccc(/C(=N\N=C\c4ccc(Cl)cc4)c4ccccc4)cc3[nH]2)cc1 | 79.5%
